Laboratory results published in PubChem BioAssay (Tox21).
Values joined by “and” are separate entries in the source; they are usually repeats but may differ in a detail not shown here. Identical values can stand only once. Inconclusive results are not listed. More than one record can exist for a structure, and the calls need not agree. Active and inactive are the calls of the source. Unless noted, the call rests on the fitted dose curve; in most records, active means well fitted curve in the direction sought with a large enough effect in the repeat runs; inconclusive means weak or mixed curves; inactive means no such curve, though single readings can be large; an effect the other way counts as inactive or inconclusive.

Tests used:
[1] = qHTS assay to identify small molecule agonists of the RXR signaling pathway - cell viability counter screen (AID 1159529); further: nearly all actives have a fitted effect of over 50% in size; further: potency means the concentration at half of the fitted maximal effect
Summary of the method: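 Luminescence from CellTiter-Glo (30 min, RT) measured viability in the same wells as the beta-lactamase reporter readout. Cells: GeneBLAzer RXR-alpha HEK 293T, 2% charcoal-stripped FBS. Compound exposure 16 hr, 37 C.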

[2] = qHTS assay to identify small molecule antagonists of the retinoid acid receptor (RAR) signaling pathway - cell viability counter screen (AID 1159551); further: nearly all actives have a fitted effect of over 35% in size; further: potency means the concentration at half of the fitted maximal effect
Summary of the method: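 Cytotoxicity counter screen: ATP content quantified by CellTiter-Glo luminescence in C3RL4 cells treated 6 hr at 37 C with compound and retinol (1 uM final). Cells plated at 1,000/well and cultured overnight before dosing.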

[3] = qHTS assay to identify small molecule antagonists of the retinoic acid receptor (RAR) signaling pathway (AID 1159552; further: nearly all actives have a fitted effect of over 50% in size; further: potency means the concentration at half of the fitted maximal effect)
Summary of the method: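 Luminescence from a RARE luciferase reporter in C3RL4 cells served as read-out. Cells received compounds together with 1 uM final retinol and incubated 6 hr at 37 C before detection reagent was added for 30 min at room temperature.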

[4] = qHTS assay to identify small molecule antagonists of the estrogen related receptor (ERR) signaling pathway from Tox21 library - cell viability counter screen (AID 1224834); further: nearly all actives have a fitted effect of over 30% in size; further: potency means the concentration at half of the fitted maximal effect
Summary of the method: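 CellTiter-Fluor fluorescence, read after 30 min at 37 C, measures viability of ERR cells. Cells plated at 2,000/well and incubated 6 h before pin-tool compound addition, then exposed 17.5 hours at 37 C.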

[5] = biological target: Luciferin 4-monooxygenase (Photinus pyralis) (UniProt P08659); test: qHTS assay to identify small molecule inhibitors of firefly luciferase (AID 1224835); further: nearly all actives have a fitted effect of over 25% in size; further: potency means the concentration at half of the fitted maximal effect
Summary of the method: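 Biochemical qHTS: compounds run as interplate titrations against purified firefly enzyme, with D-luciferin and ATP each at its KM concentration. Light output recorded by CCD imaging.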

[6] = qHTS assay to identify small molecule agonists of the constitutive androstane receptor (CAR) signaling pathway - cell viability counter screen (AID 1224836); further: nearly all actives have a fitted effect of over 45% in size; further: potency means the concentration at half of the fitted maximal effect
Summary of the method: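 Viability read-out: CellTiter-Fluor fluorescence after 23 h compound exposure at 37 C/5% CO2 in double-stable HepG2-CYP2B6-hCAR cells, with PK11195 present at 0.75 uM final; compounds tested in 15-point titration.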

[7] = qHTS assay to identify small molecule antagonists of the constitutive androstane receptor (CAR) signaling pathway - cell viability counter screen (AID 1224837); further: nearly all actives have a fitted effect of over 45% in size; further: potency means the concentration at half of the fitted maximal effect
Summary of the method: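 Cytotoxicity counter-screen: CellTiter-Fluor fluorescence after 23 h compound exposure (15-point qHTS) in double-stable HepG2-CYP2B6-hCAR cells, with 50 nM CITCO added.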

[8] = biological target: Nuclear receptor subfamily 1 group I member 3 (Homo sapiens) (UniProt Q14994); test: qHTS assay to identify small molecule antagonists of the constitutive androstane receptor (CAR) signaling pathway (AID 1224838);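 further: HepG2 cells stably expressing hCAR with CYP2B6 luciferase reporter stimulated by CITCO; nearly all actives have a fitted effect of over 40% in size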; further: potency means the concentration at half of the fitted maximal effect
Summary of the method: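 Antagonism measured as luciferase signal (ONE-Glo, 30 min, room temperature) in CAR-stimulated cells: HepG2-CYP2B6-hCAR double-stable line exposed 24 hr at 37 C to compound in a 15-point series plus 50 nM CITCO.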

[9] = biological target: Nuclear receptor subfamily 1 group I member 3 (Homo sapiens) (UniProt Q14994); test: qHTS assay to identify small molecule agonists of the constitutive androstane receptor (CAR) signaling pathway (AID 1224839); further: nearly all actives have a fitted effect of over 15% in size; further: potency means the concentration at half of the fitted maximal effect
Summary of the method: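 Luminescence read-out (ONE-Glo, 30 min, room temperature) from double-stable HepG2-CYP2B6-hCAR cells exposed 24 h to 15-point compound series in presence of 0.75 uM PK11195 final.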

[10] = qHTS assay to identify small molecule agonists of the estrogen related receptor signaling pathway with the pleiotropic PPARgamma coactivator (PGC) from Tox21 10K library (AID 1224842); further: nearly all actives have a fitted effect of over 15% in size; further: potency means the concentration at half of the fitted maximal effect
Summary of the method: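 PGC/ERR reporter cell line, 2,000 cells per well, incubated 6 h at 37 C before 23 nL compound in DMSO was added. After 18 h at 37 C, One-Glo luminescence read following 30 min at room temperature.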

[11] = qHTS assay to identify small molecule antagonists of the estrogen related receptor signaling pathway with the pleiotropic PPARgamma coactivator (PGC) from Tox21 10K library - cell viability counter screen (AID 1224840; active means well fitted cell-killing curve with a large enough effect in the repeat runs, not every such curve was filed as active; further: nearly all actives have a fitted effect of over 40% in size; further: potency means the concentration at half of the fitted maximal effect)
Summary of the method: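 Counter-screen for cytotoxicity: after 17.5 h compound exposure at 37 C, CellTiter-Fluor reagent added to PGC/ERR cells for 30 min and fluorescence read. Cells were seeded at 2,000 per well 6 h before dosing.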

[12] = qHTS assay to identify small molecule antagonists of the estrogen related receptor signaling pathway with the pleiotropic PPARgamma coactivator (PGC) from Tox21 10K library (AID 1224841; call rule not given here; further: actives are mostly falling curves and most rising ones were filed inactive; nearly all actives have a fitted effect of over 50% in size; further: potency means the concentration at half of the fitted maximal effect)
Summary of the method: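 Luminescence (One-Glo, 30 min at room temperature) after 18 h compound treatment at 37 C of PGC/ERR reporter cells plated at 2,000 cells/well and settled 6 h beforehand.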

[13] = biological target: Thyrotropin receptor (Homo sapiens) (UniProt P16473); test: qHTS assay to identify small molecule agonists of the thyroid stimulating hormone receptor (TSHR) signaling pathway (AID 1224843; calls by dose curve; further: nearly all actives have a fitted effect of over 45% in size)
Summary of the method: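 HEK293/TSHR, 800 cells/well; cpd 30 min RT; add cAMP-d2 + anti-cAMP-cryptate, 1 h RT; fluorescence read on plate reader. 15-pt titration, n=3.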

[14] = qHTS assay to identify small molecule agonists of the retinoic acid receptor (RAR) signaling pathway (AID 1159553)
Summary of the method: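 Luminescence was measured 30 min after luciferase reagent addition at room temperature. Before that, C3RL4 reporter cells (1,000 per well, plated overnight) were treated with compound for 6 hr at 37 C and 5% CO2.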

Measured: Potency

Sequence of Thyrotropin receptor (Homo sapiens) (P16473 whole entry, looked up): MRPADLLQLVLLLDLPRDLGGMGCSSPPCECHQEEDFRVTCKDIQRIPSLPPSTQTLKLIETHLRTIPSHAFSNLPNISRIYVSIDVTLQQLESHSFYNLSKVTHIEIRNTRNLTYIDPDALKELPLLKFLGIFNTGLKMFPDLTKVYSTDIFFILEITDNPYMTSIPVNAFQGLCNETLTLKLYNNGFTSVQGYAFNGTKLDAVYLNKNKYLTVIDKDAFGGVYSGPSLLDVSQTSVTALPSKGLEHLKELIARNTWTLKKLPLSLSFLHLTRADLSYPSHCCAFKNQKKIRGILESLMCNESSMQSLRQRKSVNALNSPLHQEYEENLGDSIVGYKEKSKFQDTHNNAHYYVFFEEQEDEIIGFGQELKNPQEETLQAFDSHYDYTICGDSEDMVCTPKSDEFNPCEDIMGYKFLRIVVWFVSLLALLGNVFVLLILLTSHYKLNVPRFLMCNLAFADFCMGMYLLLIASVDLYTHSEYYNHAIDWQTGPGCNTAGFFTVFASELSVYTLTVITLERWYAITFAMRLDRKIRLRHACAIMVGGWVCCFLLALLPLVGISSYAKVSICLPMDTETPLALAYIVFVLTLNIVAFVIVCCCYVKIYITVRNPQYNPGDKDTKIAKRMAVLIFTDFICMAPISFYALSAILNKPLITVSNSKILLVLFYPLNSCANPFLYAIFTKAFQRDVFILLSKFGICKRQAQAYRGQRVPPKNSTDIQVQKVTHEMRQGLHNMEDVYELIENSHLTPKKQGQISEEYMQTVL
Sequence of Luciferin 4-monooxygenase (Photinus pyralis) (P08659 whole entry, looked up): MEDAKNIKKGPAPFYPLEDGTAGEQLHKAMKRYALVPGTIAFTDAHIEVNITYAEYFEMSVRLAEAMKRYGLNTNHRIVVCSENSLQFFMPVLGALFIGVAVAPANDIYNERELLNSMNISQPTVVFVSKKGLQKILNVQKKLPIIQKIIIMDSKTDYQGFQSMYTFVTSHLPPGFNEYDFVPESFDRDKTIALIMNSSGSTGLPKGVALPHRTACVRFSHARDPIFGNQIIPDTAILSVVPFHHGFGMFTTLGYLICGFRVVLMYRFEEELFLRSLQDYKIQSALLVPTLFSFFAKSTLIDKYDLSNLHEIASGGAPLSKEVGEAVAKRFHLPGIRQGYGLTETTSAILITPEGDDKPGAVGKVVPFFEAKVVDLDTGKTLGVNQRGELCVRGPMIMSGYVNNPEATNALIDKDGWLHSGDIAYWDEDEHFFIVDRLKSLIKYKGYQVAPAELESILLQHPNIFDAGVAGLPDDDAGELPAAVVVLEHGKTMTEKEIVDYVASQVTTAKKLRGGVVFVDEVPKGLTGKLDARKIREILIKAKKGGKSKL
Sequence of Nuclear receptor subfamily 1 group I member 3 (Homo sapiens) (Q14994 whole entry, looked up): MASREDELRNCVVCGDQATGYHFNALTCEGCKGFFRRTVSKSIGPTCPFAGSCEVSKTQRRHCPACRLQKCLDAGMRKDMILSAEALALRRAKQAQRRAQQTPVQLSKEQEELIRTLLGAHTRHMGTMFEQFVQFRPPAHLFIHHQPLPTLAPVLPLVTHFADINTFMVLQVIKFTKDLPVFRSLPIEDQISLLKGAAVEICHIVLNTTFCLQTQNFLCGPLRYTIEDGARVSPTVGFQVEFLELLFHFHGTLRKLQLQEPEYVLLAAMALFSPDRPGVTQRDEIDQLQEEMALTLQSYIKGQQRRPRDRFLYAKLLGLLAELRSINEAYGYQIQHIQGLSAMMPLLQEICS

Clc1ccc2cc3ccccc3cc2c1
active: [9] 54.4 µM | [10] 68.5 µM
not listed: [11] | [12] | [13] | [14]
inactive: all other assays above

O=c1[nH]sc2cc(Cl)ccc12
active: [1] 26.8 µM | [5] 17.4 µM | [8] 0.001 µM | [12] 0.298 µM
not listed: [14]
inactive: all other assays above

CCCCCCCCOC(=O)c1ccc(O)cc1
inactive: [2] | [3] | [14] | [6] | [7] | [8] | [13]
43.5 µM (active) and inactive: [1]

CCCCCCCC/C=C/CCCCCCCC1=NCCN1CCO
active: [1] 49 µM | [2] 68.6 µM | [3] 61.1 µM | [4] 54.5 µM | [7] 68.6 µM | [8] 61.1 µM
inactive: [5] | [9] | [10]

CCc1cc(SCc2sc(-c3ccc(C(F)(F)F)cc3)nc2CN2CCN(c3ccc(OC)cc3)CC2)ccc1OCC(=O)O
active: [1] 3.89 µM | [3] 61.1 µM | [4] 34.4 µM | [12] 19.3 µM
inactive: [2] | [5] | [6] | [7] | [9] | [10]

CCc1cc(Cc2cc(CC)c(N)c(CC)c2)cc(CC)c1N
active: [1] 38.9 µM | [9] 4.86 µM | [12] 21.7 µM
not listed: [4] | [11] | [13] | [14]
inactive: all other assays above

COc1ccc(CN2CCN(C(c3ccc(F)cc3)c3ccc(F)cc3)CC2)c(OC)c1OC
inactive: [2] | [5] | [9] | [10]
active: [1] 13.4 µM | [3] 26.6 µM | [4] 13.3 µM | [11] 26.6 µM | [12] 11.9 µM

O=C(c1ccc(O)cc1O)c1ccc(O)cc1O
active: [5] 40 µM and 44.8 µM
not listed: [4] | [10] | [11] | [12] | [14]
inactive: all other assays above

Cc1cc(C2CCCCC2)n(O)c(=O)c1
inactive: [1] | [2] | [3] | [5] | [13]
active: [4] 9.44 µM | [7] 29.8 µM

CC(C)(C)CC(C)(C)c1ccc(O)c(Cc2ccc(Cl)cc2Cl)c1
active: [1] 7.56 µM | [2] 26.6 µM | [3] 13.3 µM | [4] 23.7 µM | [11] 29.8 µM
inactive: [5] | [9] | [13]

CCCCc1oc2ccc(NS(C)(=O)=O)cc2c1C(=O)c1ccc(OCCCN(CCCC)CCCC)cc1
inactive: [5] | [9] | [10] | [13]
active: [1] 9.52 µM | [2] 26.6 µM | [3] 16.8 µM | [4] 21.1 µM | [11] 18.8 µM

O=C1CCCc2c1cc1ccc3cccc4ccc2c1c34
active: [5] 11.4 µM
inactive: [1] | [2] | [3] | [6] | [8] | [11] | [13]

O=C(O)c1c(Cl)cccc1Cl
not listed: [3] | [10] | [12]
inactive: all other assays above

CC(C)CCCCCCCCCCCCCCC(=O)O
active: [5] 35.6 µM
not listed: [3] | [13]
inactive: all other assays above

CCCCCCCCCCn1cc[n+](CCCCCCCCCC)c1C
inactive: [9] | [10]
active: [1] 6.93 µM | [2] 61.2 µM | [3] 24.4 µM | [4] 27.3 µM | [6] 30.7 µM | [7] 54.5 µM | [8] 30.7 µM | [11] 27.3 µM | [12] 27.3 µM

COc1cccc(N)c1
inactive: [1] | [2] | [3] | [6] | [7] | [9] | [11] | [13]

Cc1cccc2c1cc1ccc3cccc4ccc2c1c34
inactive: [1] | [2] | [3] | [4] | [5] | [12] | [10]
active: [9] 15.7 µM

Oc1ccc2c(c1)-c1ccccc1C2
active: [9] 54.5 µM
not listed: [5] | [8] | [14]
inactive: all other assays above

NC(=O)N1C(=O)C(C(=O)c2cc(Cl)cs2)c2cc(F)c(Cl)cc21 (stereo not given)
inactive: [2] | [3] | [9] | [10] | [13]
active: [1] 49 µM | [4] 27.3 µM | [5] 71 µM | [12] 38.6 µM
